Molecules are shown by their SMILES. The panel holds about 83,000 compounds, 20% with a hit somewhere; the sample as a whole holds those more often.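 Testing used 96-well plates and a 48-hour single-concentration exposure. Example: -40 means 40% of the starting cells died.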 A number with no mark means an inactive call. Active and inactive are the calls of the source. How the source made its calls: active means growth percent below 10; inactive means the rest.

In this assay the test system is HL-60(TB) leukemia. Put plainly: NCI-60 one-dose screen, 48 h (100 = growth as untreated, 0 = no growth, -100 = all killed). The note with it: 10 µM unless noted.
In the case of `CN1CCCc2cc(/C=C3/SC(=S)N(CCc4ccc(O)cc4)C3=O)ccc21`, the growth was 8.87% (active).
`COc1ccc(-c2csc(NC(=O)CSc3nc(C)c(-c4ccccc4)n3Nc3ccccc3)n2)cc1`: the growth is 50.3%.
`COc1ccc(-c2nc3cc(C(=O)Nc4cc(OC)c(OC)c(OC)c4)ccc3n2C2CCCCC2)cc1`: the growth was 85.9%.
In the case of `O=[N+]([O-])c1ccc(N=Nc2ccc(O)cc2O)cc1`, the growth is 32.5%.
Regarding `C[N+](C)(CCCCCC[N+](C)(C)C1c2ccccc2-c2ccccc21)C1c2ccccc2-c2ccccc21`, the growth was 85.7%.
For `COc1cc(C(=O)O/N=C(\N)Cc2cccc3ccccc23)cc(OC)c1OC`, the growth is -37.4% (active).
Turning to `COc1cc2c(cc1O)CC[C@@H]1C2CC[C@@]2(C)C1CC[C@@H]2O` (some centres undefined), the growth was -3.13% (active).
As to `CCCNc1nc2ccccc2c2c1S(=O)(=O)c1ccc(Cl)cc1C2=O`, the growth is -14.1% (active).
Consider `COc1cccc2c(=O)c3c(sc12)c(NCCN(C)C)nc1ccccc13`, for which the growth was 15.1%.
As for `C=C1C(=O)O[C@H]2[C@H]1CC/C(Cn1cc(-c3ccsc3)nn1)=C\CC[C@@]1(C)O[C@@H]21`, the growth was -23.5% (active).
For `COc1ccc(OC)c(NC2=C(SCCc3ccccc3)C(=O)c3ccccc3C2=O)c1`, the growth is 93.4%.
As for `C/C(Cc1ccc(Cl)cc1)=C(\c1ccc(OCCN2CCCCCC2)cc1)c1ccc(OC(=O)C2CCCCC2)cc1`, the growth was 17.6%.
`Cc1ccc(Cn2c(-c3nonc3N)nc3ccccc32)cc1`: the growth is 71.8%.
As for `CCOC(=O)CNC`, the figure is 97.3%.

The values are drawn from PubChem BioAssay (NCI).
